# Assay outcomes from PubChem BioAssay.
# Pf Dd2 growth = blocks in vitro growth of P. falciparum Dd2. hit rate 4.3% among 120,000. P. falciparum Dd2 growth, SYBR Green, 72 h. AID 1347417. Potency, µM (highest dose often 28.9 µM), without a hit: at the highest dose activity, negative = inhibition, usual class: inhibitors; active means well fitted inhibition curve with a large enough effect;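 further: plate controls were DMSO vehicle for no effect and reference drug for full effect; nearly all actives have a fitted effect of over 65% in size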
#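 Readout: SYBR Green fluorescence, 485 nm excitation, 535 nm emission, after ~16 h lysis at 37C. Before that, Dd2-infected red cells (2.5% hematocrit) grew 72 h with compound, 29 uM top final concentration.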
# Active calls of the source: *; i = inactive; [ ] = dose if it differs, or a comment. The entries come from a sample that favours hits as a whole. Potency means the concentration at half of the fitted maximal effect.
SMILES,Pf Dd2 growth
O=C(O)CCC(=O)N1Cc2ccccc2CC2(CCCN(Cc3cccnc3)C2)C1 (stereo not drawn),8%
Cc1cccc(C(=O)N2CCC3(CC2)CC(CC(=O)NC2CC2)CCO3)c1 (stereo not drawn),22%
COc1cccc(C(=O)NC(C(=O)N2CCCCC2)C2CCN(C(=O)c3cccc(F)c3)CC2)c1 (stereo not drawn),8.9µM*
CN(C)c1ccc(NC(=O)Cn2cc(S(=O)(=O)Cc3cccc(Cl)c3)c3ccccc32)cc1,i
CNC(=O)CCn1ncc2cc(OCc3ccccc3-c3cnc(OC)nc3)ccc21,i
O=C1NC2(CCN(C(=O)c3ccccc3)CC2)COc2ccccc21,i
Cc1noc(C)c1-c1cnc(Nc2ccc(Cl)cn2)c2c1CCO2,-16%[44.1 µM]
COc1cccc(OCc2nc3ccccc3n2Cc2ccccc2)c1,50%[5.79 µM]
CCC1=C(C(=O)OC)C(c2cccc(F)c2)N2C(CC(=O)NCc3cccc(F)c3)=CSC2=N1 (stereo not drawn),2.5µM*
O=C(c1ccc2c(c1)OCO2)N1CCc2nn(Cc3ccccc3)c(=O)n2CC1,-7%
Cc1c(CNCCCc2ccccc2)c(C(=O)O)c(C)n1Cc1cccc(Cl)c1,8.9µM*
CCC(=O)Nc1ccccc1-c1nc2ccccc2n(C(CC)C(=O)Nc2cccc(Cl)c2)c1=O (stereo not drawn),i
O=C(NCc1ccncc1)C1CN(Cc2ccoc2)CC12CCOCC2 (stereo not drawn),-23%
CC#CCn1cc2c3c(cccc31)[C@H](CC(C)C)N[C@H](C(=O)NCc1cccs1)C2,-12%[44.1 µM]
CCOc1ccccc1NC(=O)c1sc2nc(-c3ccc(OC)cc3)ccc2c1N,16%
Cc1nc2ncnn2c(C)c1CCC(=O)N1CCN(c2ccc(F)cc2)CC1,5%
O=C1Nc2ccccc2CC12CCCN2CC1CCOCC1 (stereo not drawn),-7%
CN(C)c1nc2c(c(=O)[nH]1)CCN(Cc1ccc(OC(F)(F)F)cc1)CC2,9%[5.79 µM]
CC(C)(C)CN1CCC2(Cc3ccccc3CNC2=O)C1 (stereo not drawn),-25%[44.1 µM]
O=C(CCC1CCCN(Cc2cnc(-c3ccccc3)s2)C1)Nc1ccccc1F (stereo not drawn),14µM*
COc1cccc(N2C(=O)NC(=NC3CCCCC3)C23CCCN(CC2CCCCC2)C3)c1 (stereo not drawn),13µM*
CCOc1ccc(-c2nnc(SCC(=O)NCCc3ccc(OC)c(OC)c3)nc2-c2ccc(OCC)cc2)cc1,-26%
O=c1c2cn[nH]c2nc(SCc2cccc(Br)c2)n1-c1ccc(Cl)cc1,9%
Cc1ccccc1OCC(=O)Nc1cccn2nc(-c3cccnc3)nc12,i
CC(=O)Nc1ccc(CN2CCC(c3nc4ccc(F)cc4c(=O)[nH]3)CC2)cc1,-23%
SMILES,Pf Dd2 growth
Cc1nnc(CN(C)Cc2ccccc2OCC(O)CN2CCSCC2)o1 (stereo not drawn),-22%
CCC(=O)N1CCC(Cc2nc(C3CCOCC3)no2)CC1,44%
COc1ccc(CN2C[C@@H](F)[C@@H](OCc3nc4ccncc4[nH]3)C2)cc1,-23%[44.1 µM]
NC(=O)c1cccnc1N1CCOC(CC(c2ccccc2)c2ccccc2)C1 (stereo not drawn),7.9µM*
O=C(Nc1cccc(C(F)(F)F)c1)c1cc2nc(-c3ccco3)cc(C(F)(F)Cl)n2n1,15%
CCOc1ccc(NC(=O)Nc2cc3c(cc2N2CCCCC2)n(C)c(=O)n3C)cc1,-15%
O=C(Nc1cccc(-c2ccco2)c1)C1CCN(Cc2ccc(CO)o2)CC1,-25%
CN(Cc1nc2c(s1)CCCC2)C(=O)CN1C(=O)CSc2ccccc21,-6%
COc1cc(C2Nc3ccccc3-c3cc(C)nn32)ccc1O (stereo not drawn),1%
CCN(CC)c1ccc(C2C(C(N)=O)=C(C)Nc3ncnn32)cc1 (stereo not drawn),33%
Cc1ccc(CN2CC[C@@](C)(O)[C@H](N3CCCC3)C2)o1,9%[5.79 µM]
Fc1ccc(CN2CCOC[C@H]2c2ncc(-c3ccc(Cl)s3)[nH]2)cc1,11µM*
COCC(=O)NCC1c2cc(OC)c(OC)cc2CCN1C(=O)Nc1cccc(F)c1 (stereo not drawn),i
COCCCNC(=O)C1(CCO)CC12CCOCC2 (stereo not drawn),13%
O=C(NCC1CC1)c1nc2c(o1)CCN(Cc1ccc3c(c1)CCO3)CC2,i
CCc1ccc(C(=O)c2cn(CC(=O)Nc3cc(OC)cc(OC)c3)c3ccc(CC)cc3c2=O)cc1,22%
COc1ccc(CN2CCC3(C2)C(=O)N(c2ccccc2)c2ccccc23)cc1 (stereo not drawn),8.9µM*
O=C(O)c1cnc(-c2cc(NCc3ccccn3)nc3[nH]ccc23)c(Cl)c1,-3%
COc1ccc(NC(=O)c2cnc3c(c2)N(C(=O)Cc2ccc(O)cc2)CCC3)cn1,3%[44.1 µM]
Cc1nc(N2CCN(C(=O)Cc3ccccc3Cl)CC2)cc(C(F)(F)F)n1,-18%
CCc1ccc(NC(=O)c2ccc(F)c(S(=O)(=O)N3CCC(C)CC3)c2)cc1,-18%
CCN1C(=O)c2ccccc2S(=O)c2ccc(C(=O)N3CCN(c4ccccc4)CC3)cc21 (stereo not drawn),i
CCCNC(=O)CN1C(=O)c2c(c3ccccc3n2C)C1c1ccc(OC)cc1 (stereo not drawn),9%
